The text below walks through data of PubChem BioAssay AID1117292 (Broad Institute, 2014).

Measured potencies and affinities stand elsewhere. Results filed as inconclusive are left out. The source made the active and inactive calls.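 Rule for the calls: active = compound whose fitted half-maximal dose for signal loss lies within twice the top dose in every replicate test; inconclusive = tests disagree, or flat partial signal loss or poor fit; inactive = every test inactive, flat, rising or too weak.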

The assay deals with Endoplasmic reticulum aminopeptidase 1 (Homo sapiens) (UniProt Q9NZ08). The assay is described as follows: blocking ERAP1 cleavage of leucine-AMC substrate – biochemical, fluorescence plate reader, dry powder, dose response (AID 1117292). The following applies: purified ERAP1, Leu-AMC fluorescence, 60 min; series mostly up to 50 µM.
Sequence of Endoplasmic reticulum aminopeptidase 1 (Homo sapiens) (Q9NZ08 whole entry, looked up): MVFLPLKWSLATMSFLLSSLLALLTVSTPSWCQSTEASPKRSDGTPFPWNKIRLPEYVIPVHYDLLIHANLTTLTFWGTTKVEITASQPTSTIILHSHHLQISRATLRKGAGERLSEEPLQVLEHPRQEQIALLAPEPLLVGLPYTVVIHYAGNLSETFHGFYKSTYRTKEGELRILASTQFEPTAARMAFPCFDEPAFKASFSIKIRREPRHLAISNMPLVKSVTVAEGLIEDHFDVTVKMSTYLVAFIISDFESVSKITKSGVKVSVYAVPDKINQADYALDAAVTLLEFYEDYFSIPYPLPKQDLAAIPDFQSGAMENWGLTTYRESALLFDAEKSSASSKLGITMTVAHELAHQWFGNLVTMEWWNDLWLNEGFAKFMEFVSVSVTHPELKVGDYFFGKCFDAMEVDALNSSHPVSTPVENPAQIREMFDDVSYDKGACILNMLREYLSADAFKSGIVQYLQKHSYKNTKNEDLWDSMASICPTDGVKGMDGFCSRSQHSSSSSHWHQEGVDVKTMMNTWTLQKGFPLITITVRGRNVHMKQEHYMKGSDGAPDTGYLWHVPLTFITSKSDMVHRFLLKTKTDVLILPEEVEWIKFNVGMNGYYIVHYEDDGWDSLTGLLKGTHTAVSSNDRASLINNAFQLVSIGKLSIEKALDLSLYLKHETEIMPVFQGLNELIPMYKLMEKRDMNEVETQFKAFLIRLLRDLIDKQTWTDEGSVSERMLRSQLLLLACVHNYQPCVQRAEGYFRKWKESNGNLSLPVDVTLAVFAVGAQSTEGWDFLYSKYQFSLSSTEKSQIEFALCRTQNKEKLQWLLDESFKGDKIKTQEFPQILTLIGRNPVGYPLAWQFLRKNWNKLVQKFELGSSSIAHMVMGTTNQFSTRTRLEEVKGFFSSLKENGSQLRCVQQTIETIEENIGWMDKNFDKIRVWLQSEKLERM
As for `CC(=O)N1CCN(C(=O)C2(NC(=O)Nc3cccc(F)c3)CCCCC2)CC1`, the compound was classed as inactive.

As to `O=S(=O)(Nc1cc(C(F)(F)F)ccc1N1CCCCC1)c1ccccc1`, the call was inactive.

With `O=[N+]([O-])c1cccc(S(=O)(=O)Nc2cc(C(F)(F)F)ccc2N2CCCCC2)c1`, the outcome was inactive.

As for `CC(=O)N1CCN(C(=O)CNC(=O)Nc2ccc(C)cc2)CC1`, the outcome was inactive.

`CC(=O)N1CCN(C(=O)C2(NC(=O)NC(C)(C)C)CCCCC2)CC1`: the outcome was inactive.

As for `COc1ccc(C(=O)Nc2cc(F)ccc2N2CCCCC2)cc1S(=O)(=O)O`, the compound was classed as inactive.

Turning to `CC(=O)N1CCN(C(=O)[C@@H]2CCN2C(=O)Nc2ccc(C)cc2)CC1`, the call was inactive.

As to `CC(=O)N1CCN(C(=O)C2(NC(=O)Nc3ccc(F)cc3)CCCCC2)CC1`, the result was inactive.

Take `CC(=O)N1CCN(C(=O)C2(NC(=O)Nc3ccccc3)CCCC2)CC1`: the compound was called inactive.

Turning to `COc1ccc(C(=O)Nc2cc(C(F)(F)F)ccc2N2CCOCC2)cc1S(=O)(=O)O`, the result was inactive.

Turning to `COc1ccc(C(=O)Nc2cc(C(F)(F)F)ccc2N2CCCCC2)cc1S(=O)(=O)O`, the call was inactive.

Consider `O=C(Nc1cc(C(F)(F)F)ccc1N1CCCCC1)c1ccc(S(=O)(=O)O)cc1`, for which the outcome was inactive.

On to `COc1ccc(C(=O)Nc2cc(C(F)(F)F)ccc2N2CCCC2)cc1S(=O)(=O)O`, for which the outcome was inactive.

Regarding `O=S(=O)(Nc1cc(C(F)(F)F)ccc1N1CCCCC1)c1ccc(-c2ccccc2)cc1`, the outcome was inactive.

For `O=S(=O)(Nc1cc(C(F)(F)F)ccc1N1CCCCC1)c1ccc(C(F)(F)F)cc1`, the call was inactive.

In the case of `COc1ccc(C(=O)O)cc1S(=O)(=O)Nc1cc(C(F)(F)F)ccc1N(C)C`, the compound was classed as inactive.

Consider `CC(=O)N1CCN(C(=O)C2(NC(=O)Nc3ccccc3C(F)(F)F)CCCCC2)CC1`, for which the result was inactive.

As to `CC(=O)N1CCN(C(=O)C2(NC(=O)Nc3ccc(C(C)C)cc3)CCCCC2)CC1`, the outcome was inactive.

For the compound `COc1ccc(C(=O)Nc2cccc(C(F)(F)F)c2)cc1S(=O)(=O)O`, the call was inactive.

With `O=S(=O)(Nc1cc(C(F)(F)F)ccc1N1CCCCC1)c1cc(Cl)cc(Cl)c1`, the result was inactive.

Regarding `CC(=O)N1CCN(C(=O)C2CCCN2C(=O)Nc2ccc(C)cc2)CC1` (configuration not stated), the outcome was inactive.

On to `CC(=O)N1CCN(C(=O)C2(NC(=O)Nc3ccccc3F)CCCCC2)CC1`, for which the compound was called inactive.
